Compound activity as filed in PubChem BioAssay.
Sampled rows, rich in hits. Any-hit rate of the full collection: about 18%.
GCN5L2 inh: GCN5L2 (KAT2A) acetyltransferase inhibition; Q92830; GCN5L2 HAT assay, ThioGlo1 CoA-SH fluorescence; Potency, µM (highest dose often 58.9 µM), without a hit: top-dose activity change, negative = inhibition, most hits filed as inhibitors; 390,000 tested, 0.21% active
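Fluorescence readout, Ex340nm/Em540nm: ThioGlo1 (50uM final) reacts with free CoA thiol released as 20nM GCN5L2 acetylates H3(1-25) peptide (75uM) using acetyl-CoA (70uM). Compound and enzyme sat 15 min beforehand; 20 min room-temperature reaction.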
DT40 TDP1 CPT: DT40-hTDP1 cell growth loss with CPT; chicken DT40 Tdp1-/-;hTDP1 cells + 20 nM CPT, ATP luminescence, 48 h; Potency, µM (titrated, usually from 46.2 µM), inactives show at the top dose activity change, negative = growth inhibition, most hits filed as inhibitors; 420,000 tested, 12% active; AID 686979; note: nearly all actives have a fitted effect of over 55% in size
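Chicken DT40 Tdp1-/- cells stably complemented with human TDP1 were seeded at 400 cells/well in medium containing 20 nM camptothecin, exposed to pin-transferred compounds, and grown at 37 °C for at least 48 hr. Viability was read as ATP luminescence.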
PLK1 PBD block: blocks phosphopeptide binding to human PLK1 polo-box domain; Plk1 PBD binding of FITC phosphopeptide, fluorescence polarization; Potency, µM, without a hit: max response, negative = inhibition, actives largely listed as inhibitors; 360,000 tested, 2.8% active; AID 720504; note: series mostly up to about 57 µM; nearly all actives have a fitted effect of over 65% in size
Target sequence (P53350 whole entry, looked up, the tested form may be a part): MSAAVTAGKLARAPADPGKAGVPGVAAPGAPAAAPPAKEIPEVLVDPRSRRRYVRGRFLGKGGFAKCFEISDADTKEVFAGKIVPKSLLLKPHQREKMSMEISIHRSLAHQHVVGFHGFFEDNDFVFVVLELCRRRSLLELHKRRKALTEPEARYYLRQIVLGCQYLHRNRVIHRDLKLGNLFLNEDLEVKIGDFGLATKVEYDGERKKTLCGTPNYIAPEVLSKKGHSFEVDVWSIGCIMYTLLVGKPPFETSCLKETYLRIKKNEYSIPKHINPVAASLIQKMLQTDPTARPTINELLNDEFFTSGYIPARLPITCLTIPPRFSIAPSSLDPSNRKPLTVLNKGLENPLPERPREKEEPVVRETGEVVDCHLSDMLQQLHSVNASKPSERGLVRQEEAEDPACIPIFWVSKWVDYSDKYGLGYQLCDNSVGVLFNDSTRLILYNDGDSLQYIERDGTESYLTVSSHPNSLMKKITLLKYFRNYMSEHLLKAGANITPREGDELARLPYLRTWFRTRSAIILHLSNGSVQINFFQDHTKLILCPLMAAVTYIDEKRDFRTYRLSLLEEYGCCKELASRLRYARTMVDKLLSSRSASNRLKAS
TDP1 cell noCPT: qHTS for Inhibitors of human tyrosyl-DNA phosphodiesterase 1 (TDP1): qHTS in cells in absence of CPT | DT40 Tdp1-/- hTDP1 cells, no CPT, ATP luminescence, 48 h | Potency, µM (doses to about 46.2 µM), inactives show top-dose activity change, negative = growth inhibition, usual class: inhibitors | 420,000 tested, 15% active | AID 686978, 2013; note: nearly all actives have a fitted effect of over 55% in size
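No-CPT arm: Tdp1-/-;hTDP1 DT40 cells (400/well) plus compounds, incubated ≥48 hr at 37 °C. Readout CellTiter-Glo luminescence.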
VDR inhibitor: inhibitors of human vitamin D receptor. VDR-SRC2-3 peptide fluorescence polarization, 2 h. Potency, µM, without a hit: max response, negative = inhibition, actives largely listed as inhibitors. P11473. 400,000 tested, 0.93% active. AID 504847
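After 23 nl compound addition and a short centrifugation, plates sat for 2 hours at ambient temperature; polarization of fluorescence then indicated loss of VDR binding to peptide SRC2-3.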
TDP1 inh: blocks human tyrosyl-DNA phosphodiesterase 1; recombinant TDP1, AlphaScreen DNA substrate cleavage; AID 485290; Q9NUW8; 350,000 tested, 0.28% active; Potency, µM (highest dose often 130 µM), for inactives: top-dose activity change, negative = inhibition, usual class: inhibitors; note: nearly all actives have a fitted effect of over 40% in size
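Recombinant E. coli-expressed Tdp1 (1 nM) preincubated with compound 15 min at RT, then 5'-biotin/3'-phosphotyrosine-FITC DNA substrate (15 nM) added for 5 min. AlphaScreen beads (10 ug/ml) added, 10 min RT; tyrosine-FITC cleavage read as signal loss.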
The depositor's hits bear a star; ? = inconclusive; . = not tested or not shown; [ ] = another dose, or the depositor's remark. Calls come from the whole dose curve; as a rule, active = well fitted curve in the direction sought with a large enough effect; inconclusive = small, poorly fitted or top-dose-only effect, or another doubt; inactive = no such curve, though single readings can be large; an effect the other way counts as inactive or inconclusive. % is set by controls: 0 for no effect and ±100 for the full control effect; potency is the fitted concentration of half-maximal effect.

SMILES	GCN5L2 inh	DT40 TDP1 CPT	PLK1 PBD block	TDP1 cell noCPT	VDR inhibitor	TDP1 inh
CCC1CN(CCNC(=O)c2ccc3c(c2)OCO3)Cc2cc(OC)ccc2O1 (centres undefined)	.	-4.5%[9.04 µM]	.	?	.	.
CC(C)(C)OC(=O)COc1ccc(/C=N/NC(=O)CN2CCCCC2)cc1	2.0%	5.2%	1.6%	11.7%	20.0%	.
COc1ccc(N2CCN(CC(=O)Nc3ccc(C)c(C)c3)CC2)cc1	-2.5%	-15.7%	-2.7%	-12.0%	5.2%	.
COc1ccc2cc(CCNS(=O)(=O)c3ccc(C)cc3)c(=O)[nH]c2c1	-9.9%	-22.4%	.	9.2µM*	-21.1%	0.0%[12.3 µM]
CCSC1=N/C(=C\c2ccc(C(=O)O)cc2)C(=O)S1	-2.5%	-11.8%	?	-8.6%	-6.2%	-14.1%
CCOC(=O)N1CCc2c(sc(NCc3ccc(OC)c(OC)c3OC)c2C(=O)Nc2ccc(OC)cc2OC)C1	-12.9%	?	.	16.4µM*	-9.1%	10.4%
O=C1CCc2cc(S(=O)(=O)Nc3cccnc3)ccc2N1	.	.	.	.	.	2.1%
Cc1cccc(NC(=O)C2NC(=O)CC2c2ccccc2)c1C (centres undefined)	-2.7%	-8.6%	-18.8%	-10.3%	-24.1%	4.9%
O=C(C1=C[C@H](C2CCCCC2)C[C@H](OCc2ccc(CO)cc2)O1)N1CCN(Cc2ccccc2)CC1	-0.8%	18.4µM*	-27.2%	18.4µM*	-17.8%	7.7%
CC(C)Oc1ccc(C(=O)Nc2ccccc2N2CCCC2)cc1	-6.1%	?	26.7µM*	?	-7.7%	2.3%
O=C(NCc1ccc(Cl)cc1)C(=O)NCC(c1ccc2c(c1)OCO2)N1CCOCC1 (centres undefined)	-4.7%	?	.	?	0.2%	5.5%
COC(=O)c1cnn2c(C(F)(F)F)cc(-c3ccc(F)cc3)nc12	-4.6%	2.2%	-0.3%	-24.0%	1.9%	-6.8%
C=C(C)C1CC=C(C)/C(=N/NC(=O)CCC(=O)Nc2ccccc2Cl)C1 (centres undefined)	2.3%	?	-23.4%	?	10.5%	0.3%
COc1ccc(NC(=O)c2cc3c(=O)n(Cc4ccco4)ccc3nc2C)cc1	3.7%	-7.3%	.	?	-3.6%	4.5%
O=C(CCC1CCCCC1)NCCS(=O)(=O)N1CCN(c2ccccc2)CC1	2.0%	?	-1.0%	-28.5%	-4.0%	.
CS(=O)(=O)CCSc1ncccc1C(=O)NCc1cccs1	-1.0%	-2.6%	-4.7%	-2.2%	-18.2%	0.0%
CC[C@]1(c2ccccc2)NC(=O)N(C)C1=O	8.2%[21.4 µM]	.	.	.	-3.3%	11.3%[21 µM]
COc1cccc(-c2nc(SCc3ccc(C)cc3)n3[nH]c(=O)cc3n2)c1	-1.2%	18.4µM*	.	16.4µM*	1.5%	5.3%
N#CC1=C(N)NC(SCc2ccc(Br)cc2)=C(C#N)C12CCCCC2	-10.4%	?	-27.2%	?	-17.9%	5.0%
O=S(=O)(c1cccc(Cl)c1)N1CCN(c2nc(-c3cccs3)nc3ccccc23)CC1	.	?	.	?	-14.6%	0.5%
COc1ccc(C(=O)Nc2cccc(C(=O)OCc3cc(=O)n4nc(C5CC5)sc4n3)c2)cc1	29.2%	?	.	?	22.6%	-8.8%
O=c1c(C(c2c(O)nc3n(c2=O)CCS3)c2cccc3ccccc23)c(O)nc2n1CCS2	-14.6%	-1.9%	29.9µM*	6.0%	?	?
Cc1ccc(OCCCCCCN2CCNCC2)c(Br)c1	.	?	-2.2%	20.6µM*	-13.2%	.
CCOC(=O)c1c(-c2ccccc2)oc2ccc(N(C(C)=O)S(=O)(=O)c3ccc(C)cc3)cc12	-3.7%	8.2µM*	.	10.3µM*	8.3%	.
CCCCCC(=O)NC(Cc1ccc(OC)c([N+](=O)[O-])c1)C(=O)O (centres undefined)	1.6%	?	21.2µM*	?	?	3.4%
SMILES	GCN5L2 inh	DT40 TDP1 CPT	PLK1 PBD block	TDP1 cell noCPT	VDR inhibitor	TDP1 inh
COc1ccc(C)c2sc(N(Cc3cccnc3)C(C)=O)nc12	-3.8%	?	.	-44.8%	-3.5%	7.8%
CC1(C)CC(=O)C=C(C(=O)NC2CCCc3c2cnn3-c2cc(F)cc(F)c2)O1 (centres undefined)	-21.8%	?	1.5%	?	-5.6%	2.7%[56.1 µM]
CC(=O)Oc1cc(C(=O)OCC(=O)NC23CC4CC(CC(C4)C2)C3)cc(OC(C)=O)c1OC(C)=O	.	5.8µM*	-11.2%	?	4.0%	.
COc1ccc(C(=O)NCCS(=O)(=O)N2CCN(Cc3ccccc3)CC2)cc1	1.1%	-20.0%	4.7%	29.1µM*	-8.5%	.
CCOc1ccccc1N(C)C(=O)c1cc(S(=O)(=O)NCc2ccc(C)cc2)ccc1F	-1.0%	18.4µM*	.	20.6µM*	11.6%	2.6%
COC(=O)C1=C(C)N(CCc2c[nH]c3ccccc23)C(=O)/C1=C\N(C)C	3.9%	?	23.8µM*	?	?	2.7%
Cc1ccc(S(=O)(=O)NCCc2nnc(SCc3cccnc3)n2C)cc1	-0.3%	-1.7%	-6.4%	-4.5%	5.5%	15.2%
COC(=O)[C@@H]1CC[C@H](C)[C@@H](c2ccc(C)cc2)N1C(=O)c1ccc(/C=N\O[C@@H]2O[C@H](COC(C)=O)[C@H](OC(C)=O)[C@H](OC(C)=O)[C@H]2OC(C)=O)cc1	.	.	.	.	.	7.9%[21 µM]
COc1ccc([C@@H]2[C@@H]3C(=O)N(C(C)(C)C)C(=O)[C@@H]3[C@]3(Cc4ccccc4)C(=O)N(c4cccc(Cl)c4)C(=O)N23)cc1	-2.6%	-19.5%	-12.9%	?	7.9%	.
CCOC(=O)c1c(-c2ccccc2)csc1NC(=O)CSc1nnc(C)s1	-9.4%	23.1µM*	0.7%	?	-10.0%	0.0%
Cc1c(O)nc(SC2CC(=O)N(c3ccccc3)C2=O)[nH]c1=O (centres undefined)	.	-4.3%	-5.9%	-3.7%	7.1%	1.0%
CCOc1ccc(CC(=O)NC2CC(=O)N(c3ccc(C)c(C)c3)C2)cc1 (centres undefined)	-2.6%	-26.2%	.	?	2.9%	-2.6%
COc1ccccc1/C=C/C(=O)OCC(=O)NCc1ccco1	-1.2%	18.4µM*	-9.2%	?	-11.6%	2.7%
COc1cc2nc(SCc3ccc(Cl)cc3)n3nc(CCn4nc(C)cc4C)nc3c2cc1OC	-1.8%	20.9%	.	-9.4%	-8.9%	0.0%
Cc1ccccc1Cn1c2ccccc2c2cnn(CC(=O)NCC(C)c3ccccc3)c(=O)c21 (centres undefined)	-3.9%	?	.	-43.6%	14.0%	-2.5%
O=C(Nc1cccc(C(=O)N2CCN(c3ccc(Cl)cc3)CC2)c1)c1nsc2ccccc12	-11.0%	14.6µM*	.	10.3µM*	0.8%	10.8%
FC(F)Sc1ccc(NC(=S)NCc2ccccc2)cc1	-4.5%	25.9µM*	-4.6%	?	-10.7%	-2.6%
O=C(CC1SC(=O)N(c2ccccc2)C1=O)Nc1ccc(Br)cc1 (centres undefined)	-15.6%	2.59µM*	?	5.8µM*	35.5µM*	2.5%
